Screening data deposited in PubChem by The Scripps Research Institute Molecular Screening Center.
Rows were chosen to be rich in hits. Some 2.9% of all compounds tested hit in one or more screens of this group.
PAFAH1B3 inh = inhibitors of human PAFAH1B3 | AID 492972 | inhibition, % at 3.39 µM | Q15102 | actives 0.28% (n = 340,000) | recombinant PAFAH1B3, FP-rhodamine probe, fluorescence polarization;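 active = inhibition above the screen-wide average of all tested compounds plus 3 SD, cut at about 25% in these data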;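 also: 0% = enzyme with DMSO only and 100% = wells lacking PAFAH1B3 protein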
LYPLA1 inh = blocks human lysophospholipase 1, a PME1 counter-screen | O75608 | recombinant LYPLA1, FP-Rh probe fluorescence polarization | inhibition, % at 5.9 µM | actives 0.16% (n = 320,000) | AID 2174;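 active = inhibition above the mean of all tested compounds plus 3 SD, set per campaign, cut at about 14% in these data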;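 also: inhibitors block serine hydrolase probe labeling of LYPLA1 so polarization falls; 0% = enzyme with DMSO and 100% = wells lacking LYPLA1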
Target sequence (O75608 whole entry, looked up): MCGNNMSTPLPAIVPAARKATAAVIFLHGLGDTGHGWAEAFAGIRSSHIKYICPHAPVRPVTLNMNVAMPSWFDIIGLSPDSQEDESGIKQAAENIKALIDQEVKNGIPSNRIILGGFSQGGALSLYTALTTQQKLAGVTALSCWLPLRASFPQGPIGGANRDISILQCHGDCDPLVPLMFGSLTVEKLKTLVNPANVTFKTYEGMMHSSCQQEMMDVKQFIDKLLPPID
LYPLA2 counter = counter-screen for PME1 inhibitors: inhibitors of human LYPLA2. recombinant LYPLA2, FP-Rh probe fluorescence polarization. AID 2177. actives 0.38% (n = 320,000). inhibition, % at 5.9 µM. O95372;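 active = inhibition above the screen-wide mean plus 3 SD, limit set per campaign, cut at about 26% in these data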;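 also: 0% = LYPLA2 with DMSO and 100% = wells lacking LYPLA2 enzyme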
PAFAH2 inh = PAFAH2 (human) inhibition; AID 492956; recombinant PAFAH2, FP-rhodamine activity probe, fluorescence polarization; Q99487; actives 0.99% (n = 340,000); inhibition, % at 3.39 µM;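 active = inhibition above the mean over all tested compounds plus 3 SD, cut at about 30% in these data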;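 also: inhibitors block probe labeling of enzyme so polarization drops; 0% = enzyme with DMSO and 100% = wells lacking PAFAH2 protein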
pPAFAH inh = inhibitors of human plasma PAF acetylhydrolase (pPAFAH); Q13093; recombinant pPAFAH, FP-rhodamine probe fluorescence polarization; inhibition, % at 3.39 µM; actives 1.5% (n = 330,000);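 active = inhibition above the mean inhibition across the screen plus 3 SD, cut at about 25% in these data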;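 also: inhibitors block binding of the rhodamine activity-based probe so polarization drops; 0% = enzyme with DMSO and 100% = wells lacking pPAFAH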
PAFAH1B2 inh = blocks human PAF acetylhydrolase 1b catalytic subunit 2; P68402; recombinant PAFAH1B2, FP-rhodamine activity probe, fluorescence polarization; inhibition, % at 3.39 µM; actives 1.2% (n = 340,000); AID 492953;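 active = inhibition above the mean of all tested compounds plus 3 SD, cut at about 24% in these data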;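 also: 0% = enzyme with DMSO and 100% = wells lacking PAFAH1B2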
Target sequence (P68402 whole entry, looked up): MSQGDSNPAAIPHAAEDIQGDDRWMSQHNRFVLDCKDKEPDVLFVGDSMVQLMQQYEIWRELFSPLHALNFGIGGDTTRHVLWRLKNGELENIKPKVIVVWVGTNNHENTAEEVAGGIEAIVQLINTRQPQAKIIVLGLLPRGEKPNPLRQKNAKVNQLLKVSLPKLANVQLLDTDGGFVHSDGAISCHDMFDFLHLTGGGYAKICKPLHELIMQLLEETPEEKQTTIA
* = called active by the depositor; . = not tested or not shown.

SMILES	PAFAH1B3 inh	LYPLA1 inh	LYPLA2 counter	PAFAH2 inh	pPAFAH inh	PAFAH1B2 inh
NS(=O)(=O)c1ccc(CCNC(=O)CCCNC(=O)c2ccc(Cl)cc2)cc1	4.2	1.8	-5.2	-10.7	0.4	-3.2
COC(=O)c1c(NC(=O)C2C3CCC(O3)C2C(=O)O)sc2c1CCCCCC2 (stereo unspecified)	8.4	2.2	4.9	6.7	5.8	50.5*
Cc1ccc(-n2nc3c(=O)n(CCCC(=O)NCc4cccc(Cl)c4)nc(C)c3c2C)cc1	6.4	4.4	6.1	7.0	7.2	2.3
COc1cccc(Nc2nc(-c3sc(C)nc3C)cs2)c1	11.8	2.2	-2.6	7.5	11.9	7.8
CC(C)n1c(O)c(N=NC(=O)CNC(=O)Cc2ccc(Cl)cc2)c2ccccc21	3.7	1.9	5.2	5.6	7.0	6.8
CC(=O)Nn1cnc2c(c1=O)C1(CCCC1)Cc1ccccc1-2	15.8	-3.1	-1.0	-1.3	7.2	25.2*
Cc1ccccc1OCC(=O)NC1CCCCCCC1	5.8	3.9	10.0	-1.8	-0.1	-0.9
C/C(=N\N1CCN(c2ccccc2)CC1)c1ccco1	0.1	-3.5	4.2	-14.5	4.5	3.3
COc1ccc(/C=C/C(=O)N2CCCc3ccccc32)cc1	8.2	1.3	3.6	2.7	4.6	6.5
S=C(NCCc1ccccc1)NCc1cccs1	4.7	-1.4	-2.1	3.2	1.3	2.8
Cc1snc(SCc2ccc(Cl)cc2)c1C#N	2.5	-2.1	4.5	-2.1	7.7	27.8*
CC1CCN(S(=O)(=O)c2ccc(C(=O)NNC(=O)C3CC3)cc2)CC1	3.4	-1.8	8.2	-1.3	3.3	13.1
CCOc1ccc(OC(=O)NC(c2ccccc2)C(Cl)(Cl)Cl)cc1 (stereo unspecified)	2.0	-2.2	4.0	4.7	0.8	25.8*
CC(Sc1ccc(Cl)cc1)C(=O)Nc1ccc(S(=O)(=O)N2CCOCC2)cc1 (stereo unspecified)	12.9	0.3	4.4	2.7	8.9	30.7*
O=C(OCC(=O)c1ccc(Cl)s1)c1ccccn1	3.0	2.4	3.8	-0.4	5.6	-2.4
CNCc1ccccc1Sc1cc(O)ccc1O	4.8	-0.1	-1.0	1.0	24.8*	0.5
CCOc1ccccc1C(=O)OCC(=O)Nc1ncc(C(F)(F)F)cc1Cl	11.2	1.1	7.2	4.2	26.8*	3.9
N#C/C(=C/c1cn[nH]c1-c1ccc(Br)cc1)C(=O)O	18.2	0.2	0.9	8.2	8.8	30.5*
O=C(Nc1ccccc1C(=O)OCc1nnc(-c2ccccc2)o1)c1ccco1	-6.4	3.0	4.9	15.5	4.7	5.1
COc1ccc(S(=O)(=O)N(C)C[C@H]2Oc3ccc(NS(=O)(=O)c4ccc(F)cc4)cc3C(=O)N([C@H](C)CO)C[C@@H]2C)cc1	4.2	.	.	-0.5	13.5	24.5*
O=C1CC(c2ccco2)CC(O)=C1C=Nc1cc(Cl)ccc1O (stereo unspecified)	14.3	4.5	7.2	9.2	33.9*	6.6
CC(=O)Oc1cc(O)c2c(=O)c(OC(C)=O)c(-c3ccc(OC(C)=O)c(OC(C)=O)c3)oc2c1	47.1*	-13.0	-13.5	37.5*	30.6*	22.3
COc1ccc(-c2cc(=O)oc3cc(O)ccc23)cc1	5.0	-1.4	1.9	2.0	3.8	4.1
O=c1c2ccccc2[nH]c2ccc(O)cc12	13.8	1.2	-4.3	17.8	28.7*	9.7
CCC(=O)Nc1nc(C)c(-c2csc(Nc3ccccn3)n2)s1	8.7	12.7	6.9	16.6	26.2*	0.3
COc1ccccc1NC(=O)C1=C(C)NC(=O)NC1c1ccccc1F (stereo unspecified)	6.5	-1.2	-7.0	0.2	-4.5	1.1
O=C(Nc1ccc2cn[nH]c2c1)c1c(Cl)cccc1Cl	0.9	1.7	5.6	-5.8	3.7	5.4
Cc1ccc(CO/N=C/C2=C(Cl)c3ccccc3CC2)cc1	2.9	1.7	-4.8	-1.9	2.5	5.3
COc1ccc(-n2c(SC3CCOC3=O)nc3ccccc32)cc1 (stereo unspecified)	-2.4	-1.9	0.3	-2.1	30.9*	3.9
O=C(O)c1cccc2c1-c1ccccc1/C2=N\Nc1ccccc1	-0.4	1.6	2.9	21.9	18.9	9.2
